Results filed as inconclusive are left out. The source made the active and inactive calls. Unless noted, the call rests on the fitted dose curve.
Legend:
[1] = target: Gonadotropin-releasing hormone receptor (Homo sapiens) (UniProt P30968); experiment: Human gonadotropin-releasing hormone receptor (GnRHR) small molecule agonists, calcium flux assay in GnRHR-HEK293 cells (AID 1920063); further: nearly all actives have a fitted effect of over 35% in size
How it was run: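 Calcium flux, agonist mode, human GnRHR stably integrated in HEK293; dye 1 h at 37 C before compound; Ex/Em=480/540 kinetic read, 3 min; 15 concentrations, triplicate.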

[2] = target: KiSS-1 receptor (Homo sapiens) (UniProt Q969F8); experiment: Human kisspeptin (KISS1R) small molecule agonists, calcium flux assay in KISS1R-HEK293 cells (AID 1920064; active means well fitted activation curve with a large enough effect in the repeat runs)
How it was run: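 Triplicate 15-concentration series were applied to dye-loaded human KISS1R HEK293 cells, and agonist-evoked calcium fluorescence was captured for 3 min.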

[3] = G protein-coupled receptor (GPCR) small molecule agonists, calcium flux assay: HEK293 wild type cell line counter screen (AID 1920065)
How it was run: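 Non-specific calcium responders were flagged by adding DMSO-dissolved compounds to dye-loaded cells and reading 480/540 nm fluorescence each second for 3 min; ATP served as positive control.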

[4] = p53 small molecule agonists, cell-based qHTS assay with human liver microsomes (AID 1963577)
How it was run: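 Fluorescence of the beta-lactamase reporter in p53RE-bla cells, detected with LiveBLAzer substrate (2 h, room temperature, dark), served as the read-out after 16 h compound exposure at 37 C with human liver microsomes and NADPH, each 0.5 mg/mL final.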

[5] = p53 small molecule agonists, cell-based qHTS assay with rat liver microsomes (AID 1963578)
How it was run: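 Cells carrying a p53 response element–beta-lactamase reporter were plated and rested 5 h, then dosed with compound in DMSO plus rat liver microsomes and NADPH, each at 0.5 mg/mL final. After 16 h at 37 C, LiveBLAzer substrate was added for 2 h.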

[6] = p53 small molecule agonists, cell-based qHTS assay with human liver microsomes: qHTS cell viability counter screen (AID 1963579); further: nearly all actives have a fitted effect of over 45% in size; further: potency means the concentration at half of the fitted maximal effect
How it was run: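 Cytotoxicity counter screen: p53RE-bla, 4,000 cells/well; 5 h settle, 37 C/5% CO2; cpd + HLM 0.5 mg/mL + NADPH 0.5 mg/mL (final); 16 h, 37 C; CellTiter-Glo, 30 min RT, luminescence.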

[7] = p53 small molecule agonists, cell-based qHTS assay with rat liver microsomes: qHTS cell viability counter screen (AID 1963580); further: nearly all actives have a fitted effect of over 45% in size
How it was run: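 Cytotoxicity counter screen: intracellular ATP read by CellTiter-Glo luminescence in the p53 reporter wells. HCT-116 p53RE-bla cells were treated for 16 h at 37 C alongside rat liver microsomes and NADPH, each 0.5 mg/mL final.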

[8] = p53 small molecule agonists, cell-based qHTS assay: qHTS cell viability counter screen (AID 1963581); further: nearly all actives have a fitted effect of over 45% in size
How it was run: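 Multiplexed with the reporter read, a CellTiter-Glo step (30 min, room temperature) gauges ATP-based viability of HCT-116 p53RE-bla cells after 16 h compound incubation at 37 C.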

[9] = p53 small molecule agonists, cell-based qHTS assay (AID 1963582; active means well fitted activation curve with a large enough effect in the signal ratio in the repeat runs, not every such curve was filed as active; the % refers to the signal ratio)
How it was run: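 Beta-lactamase reporter cells (p53RE-bla) treated with compounds for 16 h at 37 C; FRET substrate, 2 h, room temperature; fluorescence intensity.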

[10] = target: 5-hydroxytryptamine receptor 2A (Homo sapiens) (UniProt P28223); experiment: 5-hydroxytryptamine receptor 2A (HTR2A) small molecule antagonists, cell-based qHTS assay (AID 1963586); further: nearly all actives have a fitted effect of over 45% in size; further: potency means the concentration at half of the fitted maximal effect
How it was run: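 CHO cells stably expressing human HTR2A were plated for 18 h at 37 C, then loaded with calcium dye for 1 h. Compounds were preincubated 5 min at room temperature before DOI (4 nM solution) was added. Kinetic fluorescence was read for 3 min.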

[11] = target: 5-hydroxytryptamine receptor 2A (Homo sapiens) (UniProt P28223); experiment: 5-hydroxytryptamine receptor 2A (HTR2A) small molecule agonists, cell-based qHTS assay (AID 1963587); further: nearly all actives have a fitted effect of over 30% in size
How it was run: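 Kinetic calcium-flux fluorescence (2 min, 1 sec intervals) after compound addition in agonist mode. HTR2A-CHO cells were cultured 18 h, then dye-loaded 1 h at 37 C.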

[12] = target: Muscarinic acetylcholine receptor M1 (Homo sapiens) (UniProt P11229); experiment: Cholinergic receptor muscarinic 1 (CHRM1) small molecule antagonists, cell-based qHTS assay (AID 1963588); further: nearly all actives have a fitted effect of over 40% in size; further: potency means the concentration at half of the fitted maximal effect
How it was run: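 Compounds were tested at 15 concentrations in three independent runs. Dye-loaded CHRM1-CHO cells were exposed 5 min at room temperature before stimulation by acetylcholine added at 50nM. Intracellular calcium was read kinetically on FDSS for 3 min.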

[13] = target: Muscarinic acetylcholine receptor M1 (Homo sapiens) (UniProt P11229); experiment: Cholinergic receptor muscarinic 1 (CHRM1) small molecule agonists, cell-based qHTS assay (AID 1963589); further: nearly all actives have a fitted effect of over 35% in size
How it was run: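 qHTS, 15-point titration, 3 independent runs: compounds pin-transferred onto dye-loaded CHRM1-CHO cells (human M1), calcium fluorescence followed every second to detect agonism.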

[14] = cAMP Responsive Elements (CRE) small molecule agonists, cell-based qHTS assay (AID 1963590)
How it was run: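 Quantitative HTS for CRE agonists: HEK 293T CRE-bla cells, overnight plating, 3 h compound incubation at 37 C/5% CO2, then 2 h room-temperature LiveBLAzer B/G FRET substrate loading.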

[15] = cAMP Responsive Elements (CRE) small molecule antagonists, cell-based qHTS assay (AID 1963591; active means well fitted inhibition curve with a large enough effect in the signal ratio in the repeat runs, not every such curve was filed as active; the % refers to the signal ratio)
How it was run: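 Fluorescence intensity from cleaved LiveBLAzer B/G substrate (2 h, room temperature) quantified CRE-bla activity in HEK 293T cells exposed 3 h to compound with 0.25 uM final NKH477.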

[16] = target: D(2) dopamine receptor (Homo sapiens) (UniProt P14416); experiment: Dopamine D2 receptor (DRD2) small molecule agonists, cell-based qHTS assay (AID 1963594); further: nearly all actives have a fitted effect of over 35% in size
How it was run: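 cAMP accumulation in DRD2-HEK293 cells measured by HTRF after 1 h detection; compounds added 10 min before NKH477 (200nM […]) forskolin-analogue stimulation, 30 min at room temperature, with Ro20-1724 present at 0.1 mM final.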

[17] = target: D(2) dopamine receptor (Homo sapiens) (UniProt P14416); experiment: Dopamine D2 receptor (DRD2) small molecule antagonists, cell-based qHTS assay (AID 1963595; active means well fitted inhibition curve with a large enough effect in the signal ratio in the repeat runs, with a control signal flat; the % refers to the signal ratio)
How it was run: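 In this cell-based antagonist screen, compounds act for 10 min at room temperature before a 30 min challenge with 12 nM quinpirole and 200 nM NKH477. cAMP is quantified by HTRF competition in DRD2-HEK293 cells containing 0.1 mM Ro20-1724.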

[18] = target: Beta-2 adrenergic receptor (Homo sapiens) (UniProt P07550); experiment: Adrenergic beta2 receptor (ADRB2) small molecule antagonists, cell-based qHTS assay (AID 1963592); further: series mostly up to about 92 µM; nearly all actives have a fitted effect of over 50% in size
How it was run: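 Assay format: CHO-ADRB2 cells, 18-20hr seeding at 37C/5% CO2, then compound plus 1nM isoproterenol agonist mix for 0.5hr RT. Homogeneous time-resolved fluorescence cAMP detection after 1hr, expressed as 665/615 nm ratio.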

[19] = target: Beta-2 adrenergic receptor (Homo sapiens) (UniProt P07550); experiment: Adrenergic beta2 receptor (ADRB2) small molecule agonists, cell-based qHTS assay (AID 1963593);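 further: CHO cells stably overexpressing human ADRB2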
How it was run: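 CHO cells stably over-expressing ADRB2 were plated overnight at 37C, then dosed with compounds plus a stimulation mix containing 100uM IBMX and 25uM Ro-20-1724 for 0.5hr at room temperature. cAMP was measured by HTRF competition, 1hr.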
On the % scale 0 is the no-effect control and ±100 the full control effect.

Sequence of KiSS-1 receptor (Homo sapiens) (Q969F8 whole entry, looked up): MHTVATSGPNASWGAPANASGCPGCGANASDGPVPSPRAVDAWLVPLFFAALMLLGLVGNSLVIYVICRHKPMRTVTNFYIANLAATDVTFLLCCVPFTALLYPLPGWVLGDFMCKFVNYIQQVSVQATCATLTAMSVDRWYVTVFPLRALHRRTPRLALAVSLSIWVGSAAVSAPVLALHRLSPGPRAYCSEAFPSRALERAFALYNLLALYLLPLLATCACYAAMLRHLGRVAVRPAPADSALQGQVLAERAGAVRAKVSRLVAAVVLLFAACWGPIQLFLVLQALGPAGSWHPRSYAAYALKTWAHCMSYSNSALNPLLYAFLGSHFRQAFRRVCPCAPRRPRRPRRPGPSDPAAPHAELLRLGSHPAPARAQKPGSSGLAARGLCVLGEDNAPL
Sequence of Beta-2 adrenergic receptor (Homo sapiens) (P07550 whole entry, looked up): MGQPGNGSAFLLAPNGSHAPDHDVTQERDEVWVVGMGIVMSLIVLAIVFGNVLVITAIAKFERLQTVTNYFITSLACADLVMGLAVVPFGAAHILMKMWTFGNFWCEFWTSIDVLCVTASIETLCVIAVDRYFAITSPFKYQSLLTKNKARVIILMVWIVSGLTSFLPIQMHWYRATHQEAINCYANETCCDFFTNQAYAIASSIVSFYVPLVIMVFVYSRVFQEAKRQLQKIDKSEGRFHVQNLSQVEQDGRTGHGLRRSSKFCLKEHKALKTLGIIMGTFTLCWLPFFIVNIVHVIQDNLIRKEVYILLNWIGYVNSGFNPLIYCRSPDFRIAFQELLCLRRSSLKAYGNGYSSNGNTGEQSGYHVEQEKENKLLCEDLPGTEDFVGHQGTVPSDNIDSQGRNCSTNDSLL
Sequence of Gonadotropin-releasing hormone receptor (Homo sapiens) (P30968 whole entry, looked up): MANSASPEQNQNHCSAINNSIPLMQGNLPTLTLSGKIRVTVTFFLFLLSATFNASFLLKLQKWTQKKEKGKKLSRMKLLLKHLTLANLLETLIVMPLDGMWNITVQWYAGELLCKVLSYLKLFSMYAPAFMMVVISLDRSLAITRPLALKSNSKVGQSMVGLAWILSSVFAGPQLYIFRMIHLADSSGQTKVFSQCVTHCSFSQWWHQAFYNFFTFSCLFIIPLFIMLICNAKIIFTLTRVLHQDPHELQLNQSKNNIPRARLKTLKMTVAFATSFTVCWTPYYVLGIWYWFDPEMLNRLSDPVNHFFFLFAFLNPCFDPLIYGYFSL
Sequence of D(2) dopamine receptor (Homo sapiens) (P14416 whole entry, looked up): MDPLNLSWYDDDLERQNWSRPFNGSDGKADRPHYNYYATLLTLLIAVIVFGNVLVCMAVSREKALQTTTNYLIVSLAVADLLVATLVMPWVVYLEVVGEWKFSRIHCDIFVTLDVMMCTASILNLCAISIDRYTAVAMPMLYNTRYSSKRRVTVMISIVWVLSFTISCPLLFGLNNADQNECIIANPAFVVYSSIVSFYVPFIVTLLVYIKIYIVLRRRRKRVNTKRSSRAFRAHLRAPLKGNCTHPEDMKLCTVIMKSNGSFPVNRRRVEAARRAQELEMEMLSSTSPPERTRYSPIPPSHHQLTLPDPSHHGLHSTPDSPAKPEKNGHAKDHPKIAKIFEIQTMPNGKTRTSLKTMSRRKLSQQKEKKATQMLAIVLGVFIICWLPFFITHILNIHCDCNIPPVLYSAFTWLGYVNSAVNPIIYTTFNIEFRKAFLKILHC
Sequence of Muscarinic acetylcholine receptor M1 (Homo sapiens) (P11229 whole entry, looked up): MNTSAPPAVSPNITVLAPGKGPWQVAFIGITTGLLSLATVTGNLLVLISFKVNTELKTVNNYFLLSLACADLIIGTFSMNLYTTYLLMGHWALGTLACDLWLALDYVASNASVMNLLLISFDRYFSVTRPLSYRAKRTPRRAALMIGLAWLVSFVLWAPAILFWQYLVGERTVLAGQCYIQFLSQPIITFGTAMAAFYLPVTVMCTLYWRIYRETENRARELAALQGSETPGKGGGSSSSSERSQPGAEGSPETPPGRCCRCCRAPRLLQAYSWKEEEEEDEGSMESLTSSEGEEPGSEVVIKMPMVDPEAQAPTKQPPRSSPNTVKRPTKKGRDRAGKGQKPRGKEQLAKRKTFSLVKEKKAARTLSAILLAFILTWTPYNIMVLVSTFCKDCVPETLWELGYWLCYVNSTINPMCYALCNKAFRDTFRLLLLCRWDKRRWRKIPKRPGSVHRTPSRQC
Sequence of 5-hydroxytryptamine receptor 2A (Homo sapiens) (P28223 whole entry, looked up): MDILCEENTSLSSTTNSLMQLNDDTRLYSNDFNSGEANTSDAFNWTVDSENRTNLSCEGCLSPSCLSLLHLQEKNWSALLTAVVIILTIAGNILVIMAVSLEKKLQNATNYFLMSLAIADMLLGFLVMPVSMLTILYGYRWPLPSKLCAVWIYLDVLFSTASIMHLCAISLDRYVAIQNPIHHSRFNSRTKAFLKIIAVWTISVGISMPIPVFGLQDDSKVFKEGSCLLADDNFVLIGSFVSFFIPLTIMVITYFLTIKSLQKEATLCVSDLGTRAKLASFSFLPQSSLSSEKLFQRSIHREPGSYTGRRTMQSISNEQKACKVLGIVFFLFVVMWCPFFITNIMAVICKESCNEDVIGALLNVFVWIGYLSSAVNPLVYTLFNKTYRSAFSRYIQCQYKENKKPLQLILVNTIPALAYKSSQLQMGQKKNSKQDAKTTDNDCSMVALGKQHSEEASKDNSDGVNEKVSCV

Nc1ccc(N=Nc2ccccc2)c(N)c1
inactive: Potency [1] | Potency [2] | Potency [3] | Potency [4] | Potency [5] | Potency [6] | Potency [7] | Potency [8] | Potency [9] | Potency [11] | Potency [13] | Potency [14] | Potency [15]
active: Potency [10] 1.64 µM | Potency [12] 23.2 µM

O=C1CCCCCCCCCCCCCCO1
inactive: Potency [1] | Potency [2] | Potency [3] | Potency [4] | Potency [5] | Potency [6] | Potency [7] | Potency [8] | Potency [9] | Potency [10] | Potency [13] | Potency [14] | Potency [15] | Potency [16] | Potency [17]

COc1cc([C@@H]2c3cc4c(cc3[C@@H](O[C@@H]3O[C@@H]5CO[C@@H](C)O[C@H]5[C@H](O)[C@H]3O)[C@H]3COC(=O)[C@H]23)OCO4)cc(OC)c1O
inactive: Potency [1] | Potency [2] | Potency [3] | Potency [4] | Potency [5] | Potency [6] | Potency [7] | Potency [8] | Potency [14] | Potency [18] | Potency [19] | Potency [16] | Potency [17]

CN1CCC[C@@H]1CCO[C@](C)(c1ccccc1)c1ccc(Cl)cc1
inactive: Potency [1] | Potency [2] | Potency [3] | Potency [4] | Potency [5] | Potency [6] | Potency [7] | Potency [8] | Potency [9] | Potency [16]

CCN(CC)CCOC(=O)C(c1ccccc1)C1CCCCC1 (stereo not drawn)
active: Potency [12] 0.041 µM
inactive: Potency [1] | Potency [2] | Potency [3] | Potency [4] | Potency [5] | Potency [6] | Potency [7] | Potency [13] | Potency [15] | Potency [18] | Potency [19]

CCCCCC(CO)CCC (stereo not drawn)
inactive: Potency [1] | Potency [2] | Potency [3] | Potency [4] | Potency [5] | Potency [6] | Potency [7] | Potency [8] | Potency [9] | Potency [10] | Potency [11] | Potency [12] | Potency [13] | Potency [18] | Potency [19]

ClC(Cl)Cl
inactive: Potency [1] | Potency [2] | Potency [3] | Potency [4] | Potency [5] | Potency [6] | Potency [8] | Potency [9] | Potency [14] | Potency [15] | Potency [18] | Potency [16] | Potency [17]

C=C(C)C(=O)OCC(O)COc1ccc(C(C)(C)c2ccc(OCC(O)COC(=O)C(=C)C)cc2)cc1 (stereo not drawn)
inactive: Potency [1] | Potency [2] | Potency [3] | Potency [4] | Potency [5] | Potency [7] | Potency [8] | Potency [12] | Potency [13] | Potency [16] | Potency [17]

Cc1ccc(O)c2ncccc12
inactive: Potency [1] | Potency [2] | Potency [3] | Potency [4] | Potency [5] | Potency [6] | Potency [8] | Potency [9] | Potency [10] | Potency [12] | Potency [13] | Potency [14] | Potency [18] | Potency [17]

CC(=O)OC(C)OC(C)=O
inactive: Potency [1] | Potency [2] | Potency [3] | Potency [4] | Potency [5] | Potency [6] | Potency [7] | Potency [8] | Potency [9] | Potency [10] | Potency [11] | Potency [12] | Potency [13] | Potency [14] | Potency [15] | Potency [18] | Potency [16] | Potency [17]

Cc1ccc(Cl)c(N)c1Cl
active: Potency [6] 18.2 µM
inactive: Potency [1] | Potency [2] | Potency [3] | Potency [4] | Potency [5] | Potency [7] | Potency [8] | Potency [11] | Potency [12] | Potency [13] | Potency [14] | Potency [15] | Potency [18] | Potency [19] | Potency [16] | Potency [17]

O=C(O)CCCCCCCCCCCBr
inactive: Potency [1] | Potency [2] | Potency [3] | Potency [4] | Potency [5] | Potency [6] | Potency [7] | Potency [10] | Potency [11] | Potency [12] | Potency [13] | Potency [16] | Potency [17]

CN(CCCN1c2ccccc2CCc2ccccc21)CC(=O)c1ccc(Cl)cc1
inactive: Potency [1] | Potency [2] | Potency [3] | Potency [4] | Potency [5] | Potency [6] | Potency [11] | Potency [13] | Potency [14] | Potency [15] | Potency [18] | Potency [16] | Potency [17]

CC[C@H]1OC(=O)[C@H](C)[C@@H](O[C@H]2C[C@@](C)(OC)[C@@H](O)[C@H](C)O2)[C@H](C)[C@@H](O[C@@H]2O[C@H](C)C[C@H](N(C)C)[C@H]2O)[C@](C)(O)C[C@@H](C)CN(C)[C@H](C)[C@@H](O)[C@]1(C)O
inactive: Potency [1] | Potency [2] | Potency [3] | Potency [4] | Potency [5] | Potency [7] | Potency [8] | Potency [9] | Potency [14] | Potency [18] | Potency [19] | Potency [16] | Potency [17]

C[C@](N)(Cc1ccc(O)cc1)C(=O)O
inactive: activity change [1] -1.06% [at 5.22 µM, active compounds read high] | activation [2] -0.73% [at 6.97 µM] | activation [3] 0.0455% [at 5.23 µM] | activation [4] 3.02% [at 5.99 µM] | activation [5] -3.92% [at 5.99 µM] | activity change, negative = cytotoxicity [6] 8.09% [at 5.99 µM] | activity change, negative = cytotoxicity [8] -19.4% [at 5.99 µM] | activation [9] -6.7% [at 5.99 µM] | activation [14] -0.0581% [at 8.39 µM] | activity change, negative = inhibition [15] 2.35% [at 8.39 µM] | activity change, negative = inhibition [18] 3.74% [at 8.39 µM] | activation [19] 23.8% [at 8.39 µM] | activation [16] -6.61% [at 8.39 µM] | activity change, negative = inhibition [17] -5.15% [at 8.38 µM]

COc1cc(C)nc(-n2nc(C)cc2OC)n1
inactive: Potency [1] | Potency [2] | Potency [3] | Potency [4] | Potency [5] | Potency [6] | Potency [7] | Potency [8] | Potency [9] | Potency [10] | Potency [11] | Potency [12] | Potency [13] | Potency [14] | Potency [15] | Potency [18] | Potency [17]

From PubChem BioAssay (Tox21)
